Data from PubChem BioAssay (Tox21).
Inconclusive results are not listed. A call without a number means that no potency is given here. Active and inactive are the calls of the source. Unless noted, calls come from the whole dose curve.

biological target: D(2) dopamine receptor (Homo sapiens) (UniProt P14416); assay: Dopamine D2 receptor (DRD2) small molecule agonists, cell-based qHTS assay (AID 1963594); conditions: HEK293-DRD2 cAMP HTRF, agonist mode, 30 min; series mostly up to 92.4 µM; activation: at the top concentration; note: nearly all actives have a fitted effect of over 35% in size
In short: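 cAMP accumulation in DRD2-HEK293 cells measured by HTRF after 1 h detection; compounds added 10 min before NKH477 (200nM […]) forskolin-analogue stimulation, 30 min at room temperature, with Ro20-1724 present at 0.1 mM final.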

D(2) dopamine receptor (Homo sapiens), sequence (P14416 whole entry, looked up): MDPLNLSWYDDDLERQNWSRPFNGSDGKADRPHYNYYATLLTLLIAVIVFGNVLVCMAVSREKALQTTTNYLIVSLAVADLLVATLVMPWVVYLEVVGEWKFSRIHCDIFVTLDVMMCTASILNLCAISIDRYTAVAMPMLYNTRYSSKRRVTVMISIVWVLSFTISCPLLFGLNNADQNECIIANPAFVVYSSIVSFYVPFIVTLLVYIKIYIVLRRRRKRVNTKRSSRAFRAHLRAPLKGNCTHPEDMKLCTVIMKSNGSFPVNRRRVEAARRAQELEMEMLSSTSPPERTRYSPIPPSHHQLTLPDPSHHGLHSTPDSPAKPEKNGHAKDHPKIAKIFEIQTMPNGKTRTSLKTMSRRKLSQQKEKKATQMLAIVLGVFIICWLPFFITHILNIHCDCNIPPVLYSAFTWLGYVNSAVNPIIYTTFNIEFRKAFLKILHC

Compound	activation	Potency
O=C(NCc1cccnc1)Nc1ccc([N+](=O)[O-])cc1	-7.9% (inactive)	–
ClC1=C(Cl)[C@]2(Cl)[C@@H]3[C@@H](Cl)[C@H](Cl)C[C@@H]3[C@@]1(Cl)C2(Cl)Cl	-0.495% (inactive)	–
COP(=O)(OC)OC=C(Cl)Cl	–	inactive
CNC(=O)CSP(=S)(OC)OC	–	inactive
CCOP(=O)(O)OCC (tested in a mixture with another compound)	–	inactive
CC(C)OC(=O)Nc1cccc(Cl)c1	–	inactive
C=CCc1ccc(OC)cc1	–	inactive
Oc1ccc(C(c2ccc(O)cc2)(C(F)(F)F)C(F)(F)F)cc1	–	inactive
COc1cc(OC)nc(NC(=O)NS(=O)(=O)c2ncccc2C(=O)N(C)C)n1	-0.557% (inactive)	–
O=C(Cl)CCl	-3.53% (inactive)	–
NC(=O)CF	14.2% (inactive)	–
CC(=[OH+])/C=C(/C)[O-].CC(=[OH+])/C=C(\C)[O-].CC(=[OH+])/C=C(\C)[O-].[Al]	0.812% (inactive)	–
Cc1ccc(CCl)cc1	0.41% (inactive)	–
CC(C)(C)OOC(=O)c1ccccc1	–	inactive
Nc1ccc(-c2ccc(N)cc2)cc1	–	inactive
COP(N)(=O)SC (stereo not drawn)	-8.23% (inactive)	–
Cc1ccc([N+](=O)[O-])cc1C	-0.227% (inactive)	–
Clc1cccc(Cl)c1	–	inactive

Compound	activation	Potency
CC(COc1ccc(Oc2ccccc2)cc1)Oc1ccccn1 (stereo not drawn)	-19.4% (inactive)	–
O=C(CBr)c1ccc(O)cc1	1.77% (inactive)	–
O=C1CCCN1	–	inactive
CCCCCCCCCCCCCCCC[N+](C)(C)C	–	inactive
O=S(=O)(O)OOS(=O)(=O)O	–	inactive
CCCCCCCCOC(=O)c1ccccc1C(=O)OCCCCCCCC	–	inactive
CCCCCCCCCCCCCl	–	inactive
COP(=S)(OC)SCN1C(=O)c2ccccc2C1=O	–	inactive
O=c1[nH]c(=O)n(Cl)c(=O)n1Cl	–	inactive
CCOP(OCC)OCC	–	inactive
OCC1CO1 (stereo not drawn)	–	inactive
CCOP(=S)(OCC)SCCSCC	–	inactive
COP(=S)(OC)Oc1ccc([N+](=O)[O-])cc1	–	inactive
COc1ccc2c3c1O[C@H]1[C@@H](O)C=C[C@H]4[C@@H](C2)N(C)CC[C@@]341	-0.409% (inactive)	–
Oc1ccc(Cl)cc1Cc1ccccc1	–	inactive
C=C(Cl)CCl	-0.0367% (inactive)	–
Cc1ccc(Cl)c(O)c1	-0.293% [at 42.5 µM] (inactive)	–
CCN(CC)N=O	–	inactive

biological target: D(2) dopamine receptor (Homo sapiens) (UniProt P14416); assay: Dopamine D2 receptor (DRD2) small molecule antagonists, cell-based qHTS assay (AID 1963595; active = well fitted inhibition curve with a large enough effect in the signal ratio in the repeat runs, with a control signal flat; the % refers to the signal ratio); conditions: HEK293-DRD2 cAMP HTRF antagonist mode; series mostly up to 92.4 µM; activity change, negative = inhibition: at the top concentration
In short: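 Stable D2 receptor HEK293 line, 24 h after seeding. Compound preincubated 10 min, then quinpirole (12 nM) with forskolin analogue NKH477 (200 nM), 30 min, room temperature. Detection by time-resolved FRET of cAMP.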

Compound	activity change, negative = inhibition	Potency
O=C(NCc1cccnc1)Nc1ccc([N+](=O)[O-])cc1	-0.113% (inactive)	–
ClC1=C(Cl)[C@]2(Cl)[C@@H]3[C@@H](Cl)[C@H](Cl)C[C@@H]3[C@@]1(Cl)C2(Cl)Cl	0.972% (inactive)	–
COP(=O)(OC)OC=C(Cl)Cl	–	inactive
CNC(=O)CSP(=S)(OC)OC	–	inactive
CCOP(=O)(O)OCC (tested in a mixture with another compound)	–	inactive
CC(C)OC(=O)Nc1cccc(Cl)c1	–	inactive
C=CCc1ccc(OC)cc1	–	inactive
Oc1ccc(C(c2ccc(O)cc2)(C(F)(F)F)C(F)(F)F)cc1	-1.72% (inactive)	–
COc1cc(OC)nc(NC(=O)NS(=O)(=O)c2ncccc2C(=O)N(C)C)n1	6.52% (inactive)	–
NC(=O)CF	1.25% (inactive)	–
CC(=[OH+])/C=C(/C)[O-].CC(=[OH+])/C=C(\C)[O-].CC(=[OH+])/C=C(\C)[O-].[Al]	3.81% (inactive)	–
Cc1ccc(CCl)cc1	11.1% (inactive)	–
CC(C)(C)OOC(=O)c1ccccc1	–	inactive
Nc1ccc(-c2ccc(N)cc2)cc1	–	inactive
COP(N)(=O)SC (stereo not drawn)	–	inactive
Cc1ccc([N+](=O)[O-])cc1C	–	inactive

Compound	activity change, negative = inhibition	Potency
CC(COc1ccc(Oc2ccccc2)cc1)Oc1ccccn1 (stereo not drawn)	-28.7% (inactive)	–
O=C(CBr)c1ccc(O)cc1	1.05% (inactive)	–
Cn1c(-c2ccccc2)cc(-c2ccccc2)[n+]1C	–	inactive
O=C1CCCN1	–	inactive
CCCCCCCCCCCCCCCC[N+](C)(C)C	0.751% [at 42.5 µM] (inactive)	–
CCCCCCCCOC(=O)c1ccccc1C(=O)OCCCCCCCC	-2% (inactive)	–
CCCCCCCCCCCCCl	–	inactive
COP(=S)(OC)SCN1C(=O)c2ccccc2C1=O	–	inactive
CCOP(OCC)OCC	–	inactive
OCC1CO1 (stereo not drawn)	–	inactive
CCOP(=S)(OCC)SCCSCC	–	inactive
COc1ccc2c3c1O[C@H]1[C@@H](O)C=C[C@H]4[C@@H](C2)N(C)CC[C@@]341	-0.0788% (inactive)	–
Oc1ccc(Cl)cc1Cc1ccccc1	–	inactive
C=C(Cl)CCl	2.69% (inactive)	–
Cc1ccc(Cl)c(O)c1	-0.368% [at 42.5 µM] (inactive)	–
CCN(CC)N=O	–	inactive
